Test results taken from the supplement of paper PMC11732987, “Enantioselective OTUD7B fragment discovery through chemoproteomics screening and high-throughput optimisation” (Communications Chemistry, 2025).
Values without a mark were called inactive.

Tests used:
Test in all cases: log2 ratio of Biotin-Ahx-Ub-VS probe labelling (fragment/DMSO); higher = less target engagement (more negative = stronger competition), active = hit call of the paper (q ≤ 0.05, log2 ratio ≤ -1)
Conditions in all cases: compound concentration: 200 uM; treatment time: 3 h
OTUD6B = target: T1, OTUD6B (UniProt Q8N6M0)
T1 sequence (whole entry): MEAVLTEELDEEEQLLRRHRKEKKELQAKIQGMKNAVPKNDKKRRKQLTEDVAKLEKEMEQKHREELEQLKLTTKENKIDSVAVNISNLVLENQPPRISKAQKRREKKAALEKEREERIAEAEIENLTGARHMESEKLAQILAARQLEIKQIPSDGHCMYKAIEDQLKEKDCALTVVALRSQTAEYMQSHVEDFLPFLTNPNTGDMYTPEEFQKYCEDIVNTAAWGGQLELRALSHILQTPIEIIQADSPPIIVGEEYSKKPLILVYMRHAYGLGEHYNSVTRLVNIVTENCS
Outline: (§1)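 HEK293T lysate in Tris/CHAPS/IGEPAL buffer with protease inhibitors (495 µg per sample) was given fragment at 200 µM or vehicle for 3 h, in triplicate. It then received Biotin-Ahx-Ub-VS at 0.5 µM final for 1 h. Labelled DUBs were NeutrAvidin-enriched, digested with LysC and trypsin, and run by diaPASEF LC-MS/MS. Values are average log2 fragment/vehicle ratios by unpaired t-test on global-median-normalised Spectronaut quantities of proteins with ≥2 unique peptides.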

OTUD7B = target: T2, OTUD7B (UniProt Q6GQQ9)
T2 sequence (whole entry): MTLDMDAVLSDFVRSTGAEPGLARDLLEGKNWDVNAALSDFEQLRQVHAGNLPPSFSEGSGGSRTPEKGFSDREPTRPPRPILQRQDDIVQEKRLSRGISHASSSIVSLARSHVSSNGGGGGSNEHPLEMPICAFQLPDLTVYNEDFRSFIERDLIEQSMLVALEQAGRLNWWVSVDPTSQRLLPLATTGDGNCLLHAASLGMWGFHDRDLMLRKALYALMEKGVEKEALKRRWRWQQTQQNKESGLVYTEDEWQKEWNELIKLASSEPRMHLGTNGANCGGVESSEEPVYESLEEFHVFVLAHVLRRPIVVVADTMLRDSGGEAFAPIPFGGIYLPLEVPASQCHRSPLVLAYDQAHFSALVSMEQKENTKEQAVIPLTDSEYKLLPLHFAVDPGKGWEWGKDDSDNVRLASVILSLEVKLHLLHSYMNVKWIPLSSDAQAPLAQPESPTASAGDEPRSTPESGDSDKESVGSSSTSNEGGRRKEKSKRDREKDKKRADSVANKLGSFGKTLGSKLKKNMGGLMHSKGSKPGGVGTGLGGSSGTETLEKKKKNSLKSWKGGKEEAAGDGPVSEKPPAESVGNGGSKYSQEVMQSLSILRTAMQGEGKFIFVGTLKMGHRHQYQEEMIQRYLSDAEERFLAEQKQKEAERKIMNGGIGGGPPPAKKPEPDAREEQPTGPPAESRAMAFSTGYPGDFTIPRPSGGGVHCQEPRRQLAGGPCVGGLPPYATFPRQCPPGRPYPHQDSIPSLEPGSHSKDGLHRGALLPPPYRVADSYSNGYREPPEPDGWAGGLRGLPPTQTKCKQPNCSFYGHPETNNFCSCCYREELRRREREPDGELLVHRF
Outline: as §1

PRPF8 = PRPF8 (UniProt Q6P2Q9)
Outline: as §1

PSMD7 = target: T3, PSMD7 (UniProt P51665)
T3 sequence (whole entry): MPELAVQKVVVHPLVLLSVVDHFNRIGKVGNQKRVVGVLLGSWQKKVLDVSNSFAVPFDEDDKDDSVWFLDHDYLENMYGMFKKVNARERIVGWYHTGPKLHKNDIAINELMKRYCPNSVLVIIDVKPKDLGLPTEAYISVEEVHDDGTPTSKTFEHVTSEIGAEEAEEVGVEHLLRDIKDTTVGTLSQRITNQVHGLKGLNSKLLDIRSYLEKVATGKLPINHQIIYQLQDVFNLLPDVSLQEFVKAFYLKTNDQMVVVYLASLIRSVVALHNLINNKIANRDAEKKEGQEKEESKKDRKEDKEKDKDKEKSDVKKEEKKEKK
Outline: as §1

UCHL1 = UCHL1 (UniProt P09936)
Outline: as §1

UCHL3 = target: T4, UCHL3 (UniProt P15374)
T4 sequence (whole entry): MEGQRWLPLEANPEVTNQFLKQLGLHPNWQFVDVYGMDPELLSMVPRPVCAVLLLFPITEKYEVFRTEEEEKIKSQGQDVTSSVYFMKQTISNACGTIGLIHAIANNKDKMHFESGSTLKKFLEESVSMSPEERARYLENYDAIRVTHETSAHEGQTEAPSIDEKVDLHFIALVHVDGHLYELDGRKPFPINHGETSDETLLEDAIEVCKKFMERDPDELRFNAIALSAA
Outline: as §1

UCHL5 = target: T5, UCHL5 (UniProt Q9Y5K5)
T5 sequence (whole entry): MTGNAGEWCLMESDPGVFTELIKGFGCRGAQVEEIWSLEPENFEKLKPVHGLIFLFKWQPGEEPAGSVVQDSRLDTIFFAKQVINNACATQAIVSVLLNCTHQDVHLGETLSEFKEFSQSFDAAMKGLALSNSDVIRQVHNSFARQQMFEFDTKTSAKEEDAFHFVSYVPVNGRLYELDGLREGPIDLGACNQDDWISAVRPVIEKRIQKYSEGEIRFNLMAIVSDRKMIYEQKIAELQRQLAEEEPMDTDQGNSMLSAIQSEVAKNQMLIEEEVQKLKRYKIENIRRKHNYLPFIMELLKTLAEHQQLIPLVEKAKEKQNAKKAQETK
Outline: as §1

USP10 = USP10 (UniProt Q14694)
Outline: as §1

USP15 = target: T6, USP15 (UniProt Q9Y4E8)
T6 sequence (whole entry): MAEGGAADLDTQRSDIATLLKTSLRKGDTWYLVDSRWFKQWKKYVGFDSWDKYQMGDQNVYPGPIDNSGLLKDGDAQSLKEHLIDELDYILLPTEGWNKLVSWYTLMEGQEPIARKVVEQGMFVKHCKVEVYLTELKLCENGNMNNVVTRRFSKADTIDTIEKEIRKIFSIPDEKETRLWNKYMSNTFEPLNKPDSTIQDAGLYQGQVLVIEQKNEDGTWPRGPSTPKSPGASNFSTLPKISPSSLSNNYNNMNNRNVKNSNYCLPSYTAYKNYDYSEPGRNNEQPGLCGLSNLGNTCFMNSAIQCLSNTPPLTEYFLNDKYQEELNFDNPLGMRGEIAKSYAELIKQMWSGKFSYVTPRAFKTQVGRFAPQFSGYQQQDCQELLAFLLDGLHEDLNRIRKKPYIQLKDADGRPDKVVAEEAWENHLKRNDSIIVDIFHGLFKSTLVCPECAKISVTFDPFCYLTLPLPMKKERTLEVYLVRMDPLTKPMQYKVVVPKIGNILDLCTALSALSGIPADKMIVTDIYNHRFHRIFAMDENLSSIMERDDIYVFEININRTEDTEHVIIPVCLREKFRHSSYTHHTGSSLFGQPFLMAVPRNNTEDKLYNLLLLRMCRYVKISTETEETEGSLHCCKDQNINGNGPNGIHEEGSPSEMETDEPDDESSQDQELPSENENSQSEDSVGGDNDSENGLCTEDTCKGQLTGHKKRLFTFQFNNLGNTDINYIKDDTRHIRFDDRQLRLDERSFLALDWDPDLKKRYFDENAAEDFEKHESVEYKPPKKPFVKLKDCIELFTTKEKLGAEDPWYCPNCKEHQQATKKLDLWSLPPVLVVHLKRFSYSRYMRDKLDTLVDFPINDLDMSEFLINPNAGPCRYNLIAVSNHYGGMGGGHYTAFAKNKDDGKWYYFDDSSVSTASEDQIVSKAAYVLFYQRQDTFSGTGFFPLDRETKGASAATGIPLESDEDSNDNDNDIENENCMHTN
Outline: as §1

USP16 = USP16 (UniProt Q9Y5T5)
Outline: as §1

Sequence of UCHL1 (P09936 whole entry, looked up): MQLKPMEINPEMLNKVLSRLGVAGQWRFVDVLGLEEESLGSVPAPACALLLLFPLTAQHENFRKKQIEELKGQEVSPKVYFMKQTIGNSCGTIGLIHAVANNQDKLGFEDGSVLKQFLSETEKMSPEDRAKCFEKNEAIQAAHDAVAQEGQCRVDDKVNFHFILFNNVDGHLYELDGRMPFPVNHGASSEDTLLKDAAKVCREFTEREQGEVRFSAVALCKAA
Sequence of USP10 (Q14694 whole entry): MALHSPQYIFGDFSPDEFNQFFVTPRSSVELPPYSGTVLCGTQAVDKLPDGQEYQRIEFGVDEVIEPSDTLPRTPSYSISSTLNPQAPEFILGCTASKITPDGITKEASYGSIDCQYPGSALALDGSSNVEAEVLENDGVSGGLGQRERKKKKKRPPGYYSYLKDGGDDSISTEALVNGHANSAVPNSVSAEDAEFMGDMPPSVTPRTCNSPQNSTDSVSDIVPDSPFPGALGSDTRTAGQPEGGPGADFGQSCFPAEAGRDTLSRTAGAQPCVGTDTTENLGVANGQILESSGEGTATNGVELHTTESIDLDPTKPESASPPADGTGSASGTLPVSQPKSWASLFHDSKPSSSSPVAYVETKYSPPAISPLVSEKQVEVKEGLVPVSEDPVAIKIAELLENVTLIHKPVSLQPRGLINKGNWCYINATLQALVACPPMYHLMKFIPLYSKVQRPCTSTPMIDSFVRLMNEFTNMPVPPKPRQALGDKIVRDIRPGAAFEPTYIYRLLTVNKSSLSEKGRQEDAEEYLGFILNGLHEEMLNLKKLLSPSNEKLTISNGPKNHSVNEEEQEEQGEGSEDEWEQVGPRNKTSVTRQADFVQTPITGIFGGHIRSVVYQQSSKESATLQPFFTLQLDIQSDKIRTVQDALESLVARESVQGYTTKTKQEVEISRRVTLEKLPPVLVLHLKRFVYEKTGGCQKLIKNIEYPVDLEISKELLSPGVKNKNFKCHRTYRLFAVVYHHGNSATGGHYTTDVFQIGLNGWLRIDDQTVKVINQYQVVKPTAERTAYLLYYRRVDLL
Sequence of USP16 (Q9Y5T5 whole entry, looked up): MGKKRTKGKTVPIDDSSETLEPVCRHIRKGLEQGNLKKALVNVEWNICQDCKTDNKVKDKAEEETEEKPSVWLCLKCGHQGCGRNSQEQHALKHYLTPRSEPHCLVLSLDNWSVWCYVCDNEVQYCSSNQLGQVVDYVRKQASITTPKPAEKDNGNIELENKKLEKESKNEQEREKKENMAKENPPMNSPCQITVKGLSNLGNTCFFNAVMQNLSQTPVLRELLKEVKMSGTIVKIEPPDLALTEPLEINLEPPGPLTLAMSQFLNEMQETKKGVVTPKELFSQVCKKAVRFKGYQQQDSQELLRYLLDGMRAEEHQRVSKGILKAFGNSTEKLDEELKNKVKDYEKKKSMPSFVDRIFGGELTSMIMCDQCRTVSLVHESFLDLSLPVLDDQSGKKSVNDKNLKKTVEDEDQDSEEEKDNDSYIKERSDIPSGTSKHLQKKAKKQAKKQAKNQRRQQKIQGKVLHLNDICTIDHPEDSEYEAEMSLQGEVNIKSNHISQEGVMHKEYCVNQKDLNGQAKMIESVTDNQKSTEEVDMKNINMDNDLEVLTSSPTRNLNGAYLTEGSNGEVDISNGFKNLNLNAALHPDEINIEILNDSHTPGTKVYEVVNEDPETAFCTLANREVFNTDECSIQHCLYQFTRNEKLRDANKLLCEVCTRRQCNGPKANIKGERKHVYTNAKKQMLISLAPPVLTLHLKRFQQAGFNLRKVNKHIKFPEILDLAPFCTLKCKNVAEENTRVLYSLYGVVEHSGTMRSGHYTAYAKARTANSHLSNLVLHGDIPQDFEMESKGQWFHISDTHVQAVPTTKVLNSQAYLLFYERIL

## Cc1ccccc1OCC(=O)N1CCN(C(=O)CCl)CC1
OTUD6B
  log2 ratio of Biotin-Ahx-Ub-VS probe labelling: -0.157
OTUD7B
  log2 ratio of Biotin-Ahx-Ub-VS probe labelling: -0.203
PRPF8
  log2 ratio of Biotin-Ahx-Ub-VS probe labelling: 0.281
PSMD7
  log2 ratio of Biotin-Ahx-Ub-VS probe labelling: 0.113
UCHL1
  log2 ratio of Biotin-Ahx-Ub-VS probe labelling: -1.52 (active)
UCHL3
  log2 ratio of Biotin-Ahx-Ub-VS probe labelling: 0.461
UCHL5
  log2 ratio of Biotin-Ahx-Ub-VS probe labelling: -0.137
USP10
  log2 ratio of Biotin-Ahx-Ub-VS probe labelling: -0.173
USP15
  log2 ratio of Biotin-Ahx-Ub-VS probe labelling: -0.416
USP16
  log2 ratio of Biotin-Ahx-Ub-VS probe labelling: -0.973
